According to the supplement of paper PMC10732440:
± gives the standard deviation of the averaged measurements.

Test system: Caenorhabditis elegans N2 infected with Nematocida parisii ERTm1
Test: progeny production relative to DMSO uninfected control; higher = more progeny despite microsporidia infection (inhibition of infection with low host toxicity)
Conditions: infection time 6 days; 40 µM
Procedure: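 Bleach-synchronised C. elegans N2 L1 larvae (100 per well) were grown in 96-well plates in K-medium with 5x E. coli OP50 and 15,000 N. parisii spores/uL, plus Pandemic Response Box compound at 100 uM or 40 uM (1% DMSO), for 6 days at 21 C with shaking. Worms were stained with Rose Bengal, scanned on a flatbed scanner and counted with WorMachine. Progeny production is given as % of the DMSO uninfected control (triplicate wells), so higher values mean the compound restores progeny despite infection.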

SMILES | progeny production
Nc1nnc(-c2ccc(Cl)cc2)s1 | 5.44 ± 1.4%
Nc1nc(-c2ccccc2)nc2c1ncn2[C@@H]1O[C@H](COS(=O)(=O)NC(=O)c2ccccc2O)[C@@H](O)[C@H]1O | 6.94 ± 2.3%
O=C(O)c1cc(-c2ccc(Br)cc2)nc2ccc(Cl)cc12 | 4.63 ± 0.086%
NCC(=O)Nc1ccc(-n2nc(C(F)(F)F)cc2-c2ccc3c(ccc4ccccc43)c2)cc1 | 4.52 ± 2.6%
CC[C@@H](CO)NCCN[C@@H](CC)CO | 4.98 ± 2.4%
Cn1c2ccccc2c(=O)c2c(O)cccc21 | 3.85 ± 0.59%
O=C(NNC(=S)Nc1ccc(Cl)cc1)c1ccncc1 | 2.76 ± 1.4%
CN1CCN(Cc2ccc(-c3cnc4[nH]cc(-c5ccc6[nH]ccc6c5)c4c3)cc2)CC1 | 9.2 ± 4.8%
NC(=O)[C@@H]1CC[C@@H]2CN1C(=O)N2OS(=O)(=O)O | 8.69 ± 1.4%
Nc1nc(Nc2ccc3nc(-c4ccc(F)cc4)cc(N)c3c2)cc(-c2ccccc2)n1 | 3.92 ± 1.1%
O=[N+]([O-])c1ccc2c(CCc3c[nH]c4ccccc34)c[nH]c2c1 | 8.93 ± 1.7%
CCc1nc(N)nc(N)c1C#CC(C)c1cc(OC)cc(-c2ccncc2)c1 (stereo not given) | 5.28 ± 2.2%
CC(C)/N=c1\cc2n(-c3ccc(Cl)cc3)c3ccccc3nc-2cc1Nc1ccc(Cl)cc1 | 5.08 ± 1.9%
O=C(O)c1ccc(-c2ccc(O[C@H]3O[C@H](CO)[C@@H](O)[C@H](O)[C@@H]3O)cc2)cc1 | 5.12 ± 2.8%
CO/N=C(\C(=O)N[C@@H]1C(=O)N2C(C(=O)OCOC(=O)C(C)(C)C)=C(/C=C\c3scnc3C)CS[C@H]12)c1csc(N)n1 | 4.46 ± 2.2%
CN1CCN(c2ccc3[nH]c(-c4ccc5[nH]c(-c6ccc(O)cc6)nc5c4)nc3c2)CC1 | 6.36 ± 1.4%
Cc1cc(C2CCCCC2)n(O)c(=O)c1 | 5.34 ± 2.3%
COc1ccc(NS(=O)(=O)c2ccc(Cl)s2)cn1 | 4.12 ± 0.52%
Cc1cc(CCOc2c(C)cc(-c3nnn(C)n3)cc2C)on1 | 4.64 ± 1.1%
Oc1cccc(C(Nc2nccs2)c2ccc3cccnc3c2O)c1 (stereo not given) | 4.05 ± 2%

Same assay, conditions: infection time 6 days; 100 µM

SMILES | progeny production
Nc1nnc(-c2ccc(Cl)cc2)s1 | 16.3 ± 16%
Nc1nc(-c2ccccc2)nc2c1ncn2[C@@H]1O[C@H](COS(=O)(=O)NC(=O)c2ccccc2O)[C@@H](O)[C@H]1O | 6.74 ± 3.1%
O=C(O)c1cc(-c2ccc(Br)cc2)nc2ccc(Cl)cc12 | 11.3 ± 3.5%
NCC(=O)Nc1ccc(-n2nc(C(F)(F)F)cc2-c2ccc3c(ccc4ccccc43)c2)cc1 | 11.9 ± 7%
CC[C@@H](CO)NCCN[C@@H](CC)CO | 6.91 ± 5.6%
Cn1c2ccccc2c(=O)c2c(O)cccc21 | 13.6 ± 7.8%
O=C(NNC(=S)Nc1ccc(Cl)cc1)c1ccncc1 | 18.4 ± 12%
CN1CCN(Cc2ccc(-c3cnc4[nH]cc(-c5ccc6[nH]ccc6c5)c4c3)cc2)CC1 | 14.6 ± 5.6%
NC(=O)[C@@H]1CC[C@@H]2CN1C(=O)N2OS(=O)(=O)O | 22.2 ± 16%
Nc1nc(Nc2ccc3nc(-c4ccc(F)cc4)cc(N)c3c2)cc(-c2ccccc2)n1 | 7.7 ± 7.8%
O=[N+]([O-])c1ccc2c(CCc3c[nH]c4ccccc34)c[nH]c2c1 | 35.7 ± 12%
CCc1nc(N)nc(N)c1C#CC(C)c1cc(OC)cc(-c2ccncc2)c1 (stereo not given) | 9.94 ± 7.4%
CC(C)/N=c1\cc2n(-c3ccc(Cl)cc3)c3ccccc3nc-2cc1Nc1ccc(Cl)cc1 | 9.5 ± 7.2%
O=C(O)c1ccc(-c2ccc(O[C@H]3O[C@H](CO)[C@@H](O)[C@H](O)[C@@H]3O)cc2)cc1 | 7.21 ± 4.6%
CO/N=C(\C(=O)N[C@@H]1C(=O)N2C(C(=O)OCOC(=O)C(C)(C)C)=C(/C=C\c3scnc3C)CS[C@H]12)c1csc(N)n1 | 13.1 ± 5.6%
CN1CCN(c2ccc3[nH]c(-c4ccc5[nH]c(-c6ccc(O)cc6)nc5c4)nc3c2)CC1 | 15.4 ± 12%
Cc1cc(C2CCCCC2)n(O)c(=O)c1 | 33 ± 36%
COc1ccc(NS(=O)(=O)c2ccc(Cl)s2)cn1 | 15 ± 3%
Cc1cc(CCOc2c(C)cc(-c3nnn(C)n3)cc2C)on1 | 8.74 ± 2.1%
Oc1cccc(C(Nc2nccs2)c2ccc3cccnc3c2O)c1 (stereo not given) | 12.9 ± 2.9%
